Several values for one entry are separate records, joined by “and”; a condition that tells them apart may be missing. Equal values may be shown once. Results filed as inconclusive are left out. Activity calls are given as the source filed them. Calls follow the shape of the dose curve; as a rule, active = well fitted curve in the direction sought with a large enough effect; inconclusive = small, poorly fitted or top-dose-only effect, or another doubt; inactive = no such curve, though single readings can be large; an effect the other way counts as inactive or inconclusive.
Experiments:
[1] = Identifying Small Molecule Inhibitors of Pancreatic Cancer Stem Cells (SN12C, Spheroid) (AID 1259360); conditions: Potency: SN12C spheroid viability; also: potency is read from the fitted curve at half-maximal effect
Method in brief: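 Monolayer and spheroid cultures are compared. Spheroids form over 14 days in stem cell medium on hydrogel-coated low-attachment plates, then are exposed to compound for 48 h before CellTiter-Glo luminescence.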

[2] = Identifying Small Molecule Inhibitors of Pancreatic Cancer Stem Cells (A278, Adherent) (AID 1259361);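 also: viability read after 48 h compound exposure; nearly all actives have a fitted effect of over 35% in size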
Method in brief: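 Endpoint: ATP-based luminescence, 48 h drug exposure. Bortezomib at 9.2 uM final as full-kill control; DMSO vehicle as negative control; activity normalized between vehicle and cell-free wells.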

[3] = P-glycoprotein substrates identified in KB-8-5-11 adenocarcinoma cell line, qHTS therapeutic library screen (AID 1346987); also: nearly all actives have a fitted effect of over 65% in size; also: potency is read from the fitted curve at half-maximal effect
Method in brief: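 KB-8-5-11: colchicine-selected sub-line of KB-3-1 over-expressing P-gp; assay medium lacked colchicine. 72 h drug exposure at 37 degree C, CellTiter-Glo.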

[4] = NS1 protein of Zika virus - qHTS assay to identify small molecule inhibitors in human HEK 293 cells (AID 1347053); also: nearly all actives have a fitted effect of over 55% in size; also: potency is read from the fitted curve at half-maximal effect
Method in brief: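 HEK 293; 20 h pre-culture, 37 C/5% CO2; cpd 1 h pre-infection; ZIKV MR766, MOI = 0.5, 24 h, 37 C; TR-FRET NS1 readout (two anti-NS1 Abs); norm. to no-virus vs infected.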

[5] = qHTS of pediatric cancer cell lines to identify multiple opportunities for drug repurposing: Primary screen for DAOY cells (AID 1347090); also: potency is read from the fitted curve at half-maximal effect; nearly all actives have a fitted effect of over 55% in size
Method in brief: (§1)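 Viability measured as metabolically active cells via CellTiter-Glo luminescence following 48 hours of compound exposure, 11-point dilutions in confirmatory testing. 500-1,000 cells/well plated 5 hours before dosing; controls were DMSO and 2.3 µM bortezomib.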

[6] = qHTS of pediatric cancer cell lines to identify multiple opportunities for drug repurposing: Primary screen for SJ-GBM2 cells (AID 1347091); also: potency is read from the fitted curve at half-maximal effect
Method in brief: as §1

[7] = qHTS of pediatric cancer cell lines to identify multiple opportunities for drug repurposing: Primary screen for A673 cells (AID 1347092); also: nearly all actives have a fitted effect of over 45% in size; also: potency is read from the fitted curve at half-maximal effect
Method in brief: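 Luminescence from CellTiter-Glo, taken after 15 min at room temperature, served as the proxy for metabolically active cells following 48 h treatment. Both potency and efficacy were taken from curves fitted to the titration data.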

[8] = qHTS of pediatric cancer cell lines to identify multiple opportunities for drug repurposing: Primary screen for SK-N-MC cells (AID 1347093); also: potency is read from the fitted curve at half-maximal effect
Method in brief: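 Metabolically active cells were quantified by ATP-dependent luminescence (CellTiter-Glo, 15 min at room temperature) following 48 h treatment. Cells had been plated at 500-1,000 per well and settled for 5 h beforehand.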

[9] = qHTS of pediatric cancer cell lines to identify multiple opportunities for drug repurposing: Primary screen for BT-37 cells (AID 1347094); also: potency is read from the fitted curve at half-maximal effect
Method in brief: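 Primary screen of approved and investigational compounds on cells in growth media at 37 degrees C, 5% CO2. MIPE set at 11-point and NPC set at 8-point dilutions; viability scored by ATP-based luminescence at 48 hours.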

[10] = qHTS of pediatric cancer cell lines to identify multiple opportunities for drug repurposing: Primary screen for TC32 cells (AID 1347089); also: nearly all actives have a fitted effect of over 60% in size; also: potency is read from the fitted curve at half-maximal effect
Method in brief: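 qHTS, TC32, 48 h drug treatment, CellTiter-Glo luminescence as a proxy for metabolically active cells; primary top concentration 46 µM (MIPE 11-pt, NPC 8-pt); confirmatory 11-pt.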

[11] = Identifying Small Molecule Inhibitors of Pancreatic Cancer Stem Cells (Panc1, Adherent) (AID 1259362); conditions: Potency: viability; also: potency is read from the fitted curve at half-maximal effect
Method in brief: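 Luminescent ATP readout (CellTiter-Glo) quantifies surviving cells after a 48 h drug incubation. Normalization uses DMSO wells as no inhibition and media-only wells as full inhibition; bortezomib served as positive control.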

[12] = P-glycoprotein substrates identified in KB-3-1 adenocarcinoma cell line, qHTS therapeutic library screen (AID 1346986);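 also: potency is read from the fitted curve at half-maximal effect; potency is for cytotoxicity meaning loss of cell viability; nearly all actives have a fitted effect of over 60% in size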
Method in brief: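 Compounds were tested in dose-response against KB-3-1 and KB-8-5-11 cells at 37 degree C for 72 h, and viability was measured by luminescence. AC50 values came from curve fitting with class-based activity calls.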

COc1ccc(C=Cc2cc(OC)c(OC)c(OC)c2)cc1O
inactive: Potency [4]
active: Potency [1] 2.09 µM | IC50 (viability decrease) [2] 0.0017 µM | Potency [3] 0.001 µM | Potency [5] 0.001 µM | Potency [6] 0.001 µM | Potency [7] 0.001 µM | Potency [8] 0.001 µM | Potency [9] 0.0137 µM

Cn1cc(-c2[nH]c3cc(NC(=O)[C@H](N)C4CCCCC4)cc4c3c2C=NNC4=O)cn1
inactive: Potency [3]
active: Potency [1] 4.18 µM | IC50 (viability decrease) [2] 2.64 µM | Potency [4] 0.332 µM | Potency [10] 2.62 µM | Potency [6] 0.59 µM | Potency [7] 5.9 µM | Potency [8] 0.296 µM

C[C@@H](Oc1cc(-n2cnc3ccc(CN4CCN(C)CC4)cc32)sc1C(N)=O)c1ccccc1C(F)(F)F
active: IC50 (viability decrease) [2] 0.0187 µM | Potency [11] 0.0037 µM | Potency [3] 0.118 µM | Potency [4] 0.059 µM | Potency [10] 0.294 µM | Potency [6] 0.0296 µM | Potency [7] 0.0743 µM | Potency [8] 0.105 µM | Potency [9] 0.153 µM

CC(=O)SC[C@@H](C)C(=O)N1CCC[C@H]1C(=O)N[C@@H](Cc1ccccc1)C(=O)O
inactive: Potency [1] | Potency [11] | Potency [3] | Potency [4] | Potency [6] | Potency [7] | Potency [8] | Potency [9]

COc1cc2c(Oc3ccc4[nH]c(C)cc4c3F)ncnc2cc1OCCCN1CCCC1
active: IC50 (viability decrease) [2] 16.6 µM | Potency [12] 23.1 µM | Potency [5] 18.7 µM | Potency [6] 6.62 µM | Potency [7] 18.7 µM | Potency [9] 24.3 µM
inactive: Potency [4]

O=C(C=Cc1cccc(S(=O)(=O)Nc2ccccc2)c1)NO
active: IC50 (viability decrease) [2] 4.69 µM | Potency [3] 10.8 µM | Potency [10] 9.54 µM | Potency [5] 8.55 µM | Potency [6] 2.15 µM | Potency [7] 4.29 µM | Potency [8] 1.21 µM | Potency [9] 7.03 µM

COc1cc(OC2CCN(C)CC2)ccc1Nc1ncc2c(n1)n(C1CCCC1)c(=O)n2C
active: Potency [1] 20.9 µM | Potency [11] 2.96 µM | Potency [3] 3.72 µM | Potency [5] 23.5 µM | Potency [6] 16.6 µM | Potency [7] 14.8 µM | Potency [8] 3.32 µM

CCCCCN(CCC12CC3CC(CC(C3)C1)C2)C(=O)NCCCc1ccncc1
inactive: Potency [1] | Potency [4] | Potency [10]
active: Potency [3] 16.4 µM | Potency [6] 18.7 µM | Potency [7] 18.7 µM | Potency [8] 16.6 µM | Potency [9] 24.3 µM

CCC[C@H](NC(=O)C(C#N)=Cc1cccc(Br)n1)c1ccccc1
active: IC50 (viability decrease) [2] 26.4 µM | Potency [11] 20.9 µM | Potency [3] 18.7 µM | Potency [4] 14.8 µM | Potency [5] 14.8 µM | Potency [6] 8.33 µM | Potency [7] 9.35 µM | Potency [8] 18.7 µM
inactive: Potency [10]

Nc1ccccc1NC(=O)c1ccc(CNc2nccc(-c3cccnc3)n2)cc1
inactive: Potency [4]
active: IC50 (viability decrease) [2] 1.18 µM | Potency [3] 2.96 µM and 2.31 µM | Potency [10] 6.58 µM | Potency [5] 7.43 µM | Potency [7] 2.35 µM | Potency [8] 0.187 µM | Potency [9] 3.06 µM

Cc1ccc(C(=O)Nc2cccc(C(F)(F)F)c2)cc1-c1ccc2nc(NCCN3CCOCC3)ncc2c1
active: IC50 (viability decrease) [2] 2.64 µM | Potency [11] 11.8 µM | Potency [12] 8.2 µM | Potency [3] 16.6 µM and 11.6 µM | Potency [10] 18.6 µM | Potency [5] 14.8 µM | Potency [6] 6.62 µM | Potency [7] 4.69 µM | Potency [8] 4.69 µM | Potency [9] 6.11 µM

Cn1c(=O)n(-c2ccc(C(C)(C)C#N)cc2)c2c3cc(-c4cnc5ccccc5c4)ccc3ncc21
active: Potency [1] 0.148 µM | Potency [3] 366 nM and 18.7 nM | Potency [6] 0.0662 µM | Potency [7] 0.0296 µM | Potency [9] 0.0544 µM

Cn1cncc1[C@@](N)(c1ccc(Cl)cc1)c1ccc2c(c1)c(-c1cccc(Cl)c1)cc(=O)n2C
active: IC50 (viability decrease) [2] 23.5 µM | Potency [3] 3.72 µM | Potency [5] 14.8 µM | Potency [6] 20.9 µM | Potency [7] 23.5 µM | Potency [8] 1.66 µM | Potency [9] 21.7 µM

CS(=O)(=O)N1CCN(Cc2cc3nc(-c4cccc5[nH]ncc45)nc(N4CCOCC4)c3s2)CC1
active: IC50 (viability decrease) [2] 0.372 µM | Potency [11] 0.59 µM | Potency [3] 2.91 µM | Potency [4] 4.69 µM | Potency [10] 0.829 µM | Potency [6] 0.372 µM | Potency [7] 4.69 µM | Potency [8] 0.0418 µM | Potency [9] 6.85 µM

NC(=O)Nc1cc(-c2cccc(F)c2)sc1C(=O)N[C@H]1CCCNC1
active: IC50 (viability decrease) [2] 1.05 µM | Potency [11] 1.48 µM | Potency [3] 14.8 µM and 7.31 µM | Potency [4] 0.264 µM | Potency [10] 2.34 µM | Potency [5] 1.87 µM | Potency [6] 0.235 µM | Potency [7] 0.187 µM | Potency [8] 0.0372 µM | Potency [9] 0.485 µM

Nc1nc(Nc2ccc(S(N)(=O)=O)cc2)nn1C(=O)c1c(F)cccc1F
active: IC50 (viability decrease) [2] 2.64 µM | Potency [3] 10.5 µM and 7.31 µM | Potency [4] 18.7 µM | Potency [10] 14.7 µM | Potency [5] 11.8 µM | Potency [6] 3.72 µM | Potency [7] 2.96 µM | Potency [8] 3.32 µM | Potency [9] 15.3 µM
